In PubChem BioAssay (EPA / NIEHS) one finds outcome and AC50 data, which are given here for 21 compounds.

Read-out in experiment [1]: Broad substrate specificity ATP-binding cassette transporter ABCG2 (Homo sapiens) (UniProt Q9UNQ0)
In words: CLD_ABCG2_48hr: CellzDirect (CLD) Gene Expression Assay for ABC Transporter (ABCG2) at 48 hours (AID 2283704). The method, boiled down:
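Primary human hepatocytes from two donors, dosed daily for 2 days, 0.2% DMSO vehicle, several concentrations. ABCG2 mRNA at 48 h by qNPA chemiluminescence, gain fitted versus DMSO; cytotoxicity flagged by morphology.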

Read-out in experiment [2]: Glyceraldehyde-3-phosphate dehydrogenase (Homo sapiens) (UniProt P04406)
In words: CLD_GAPDH_48hr: CellzDirect (CLD) Gene Expression Assay for Baseline Control (Glyceraldehyde 3-phosphate dehydrogenase) at 48 hours (AID 2283706).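 Further: active means higher GAPDH mRNA than DMSO vehicle.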 The method, boiled down:
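Primary human hepatocytes dosed daily for two days with fresh chemical at multiple concentrations, 0.2% DMSO vehicle; GAPDH mRNA measured at 48 h by quantitative nuclease protection assay with chemiluminescence, fitted upward relative to DMSO as background control.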

Read-out in experiment [3]: organic anion transporter (SLCO1B1), SLCO1B1 (gene 10599)
The experiment is described as follows: CLD_SLCO1B1_48hr: CellzDirect (CLD) Gene Expression Assay for organic anion transporter (SLCO1B1) at 48 hours (AID 2283707). The method, boiled down:
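Primary human hepatocytes from two donor preparations dosed daily for two days with multiple concentrations, 0.2% DMSO vehicle. SLCO1B1 mRNA at 48 h by quantitative nuclease protection assay, chemiluminescence; gain-of-signal fitted versus DMSO.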

Read-out in experiment [4]: alkyl and aryl transferase (GSTA2), GSTA2 (gene 2939)
In words: CLD_GSTA2_48hr: CellzDirect (CLD) Gene Expression Assay for alkyl and aryl transferase (GSTA2) at 48 hours (AID 2283708).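 Further: active means mRNA induction above DMSO vehicle baseline.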 The method, boiled down: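 Primary human hepatocytes dosed daily for two days (0.2% DMSO vehicle), harvested at 48 h. GSTA2 mRNA induction measured by quantitative nuclease protection assay with chemiluminescent imaging, fitted for gain of signal relative to DMSO.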

Read-out in experiment [5]: sulfotransferase (SULT2A), SULT2A1 (gene 6822)
The experiment is described as follows: CLD_SULT2A_48hr: CellzDirect (CLD) Gene Expression Assay for sulfotransferase (SULT2A) at 48 hours (AID 2283710).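 Further: hits raise SULT2A1 transcript above the 0.2% DMSO vehicle baseline.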 The method, boiled down:
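Primary human hepatocytes (two donor preparations) dosed daily for two days with chemicals at multiple concentrations, vehicle 0.2% DMSO; SULT2A1 mRNA induction at 48 h by quantitative nuclease protection assay, chemiluminescent read-out, fitted for gain of signal versus DMSO.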

Read-out in experiment [6]: xenobiotic metabolism (CYP1A2), CYP1A2 (gene 1544)
In words: CLD_CYP1A2_48hr: CellzDirect (CLD) Gene Expression Assay for xenobiotic metabolism (CYP1A2) at 48 hours (AID 2283703). The essentials:
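Primary human hepatocytes from two donor preparations were dosed daily for two days at multiple concentrations in 0.2% DMSO vehicle. CYP1A2 mRNA was measured at 48 hours by chemiluminescent quantitative nuclease protection assay, with gain of signal fitted versus DMSO and cytotoxicity annotated from morphology.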

Read-out in experiment [7]: xenobiotic metabolism (CYP1A1), CYP1A1 (gene 1543)
The experiment is described as follows: CLD_CYP1A1_48hr: CellzDirect (CLD) Gene Expression Assay for xenobiotic metabolism (CYP1A1) at 48 hours (AID 2283705). The essentials: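 Primary human hepatocytes from two donors dosed daily for two days at multiple concentrations, 0.2% DMSO vehicle; CYP1A1 mRNA induction at 48 h by qNPA chemiluminescence. Cytotoxicity noted by phase-contrast morphology.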

Experiment [8] is described as follows: STM_H9_CystineISnorm_perc: Stemina devTOX quickPredict H9 human embryonic stem cell (hESC)-based Assay for Cystine (CYSS) Metabolite Biomarker, Normalized (AID 2283713; active means hit-call score of the fitted dose curve at least 0.9, where 1 is the maximum; inactive means score below 0.9). The method, boiled down:
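Undifferentiated H9 hESCs exposed 72 h, compound and media replaced every 24 h; final 24-h media analysed by UPLC-HRMS. Cystine normalized to C13 spike-in standard and median 0.1% DMSO control.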

Read-out in experiment [9]: glucuronosyltransferase (UGT1A1), UGT1A1 (gene 54658)
In words: CLD_UGT1A1_48hr: CellzDirect (CLD) Gene Expression Assay for glucuronosyltransferase (UGT1A1) at 48 hours (AID 2283709).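 Further: actives increase expression relative to DMSO so potency refers to induction.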 The method, boiled down: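 Human primary hepatocytes dosed daily for two days (0.2% DMSO vehicle), harvested at 48 h. UGT1A1 mRNA induction measured by quantitative nuclease protection assay with chemiluminescence; gain of signal versus DMSO; cytotoxicity flagged from morphology.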

Results filed as inconclusive are left out. Activity calls are given as the source filed them. How the source made its calls, unless noted: active means hit-call score of the fitted dose curve at least 0.9, where 1 is the maximum; inconclusive means response in the unintended direction; inactive means score below 0.9.

Glyceraldehyde-3-phosphate dehydrogenase (Homo sapiens), sequence (P04406 whole entry, looked up): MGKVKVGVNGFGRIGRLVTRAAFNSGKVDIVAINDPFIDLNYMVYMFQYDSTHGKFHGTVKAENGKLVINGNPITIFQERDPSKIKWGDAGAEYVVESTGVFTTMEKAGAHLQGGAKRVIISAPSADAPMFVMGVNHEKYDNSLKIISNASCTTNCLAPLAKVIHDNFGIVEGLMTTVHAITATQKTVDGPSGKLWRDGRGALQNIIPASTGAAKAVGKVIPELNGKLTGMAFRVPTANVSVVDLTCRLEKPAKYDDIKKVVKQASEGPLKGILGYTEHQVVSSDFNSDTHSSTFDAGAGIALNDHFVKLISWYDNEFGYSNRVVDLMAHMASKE
Broad substrate specificity ATP-binding cassette transporter ABCG2 (Homo sapiens), sequence (Q9UNQ0 whole entry, looked up): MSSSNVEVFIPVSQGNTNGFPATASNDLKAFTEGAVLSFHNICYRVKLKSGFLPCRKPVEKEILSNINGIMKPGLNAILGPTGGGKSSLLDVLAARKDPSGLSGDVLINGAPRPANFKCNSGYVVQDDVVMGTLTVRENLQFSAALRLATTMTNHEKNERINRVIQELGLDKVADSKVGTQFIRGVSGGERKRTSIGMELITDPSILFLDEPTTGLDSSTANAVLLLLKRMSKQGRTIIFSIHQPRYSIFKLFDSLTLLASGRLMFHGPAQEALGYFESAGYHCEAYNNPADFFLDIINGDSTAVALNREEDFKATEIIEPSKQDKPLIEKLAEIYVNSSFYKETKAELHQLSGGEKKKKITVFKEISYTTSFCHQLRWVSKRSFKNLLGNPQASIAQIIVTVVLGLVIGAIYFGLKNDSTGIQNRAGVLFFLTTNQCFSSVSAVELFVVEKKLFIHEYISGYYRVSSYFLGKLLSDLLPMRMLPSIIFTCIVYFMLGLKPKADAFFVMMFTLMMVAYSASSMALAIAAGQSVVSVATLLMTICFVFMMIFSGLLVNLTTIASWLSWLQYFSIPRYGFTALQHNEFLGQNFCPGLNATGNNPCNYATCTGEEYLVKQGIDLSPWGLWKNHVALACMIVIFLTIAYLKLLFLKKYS

Consider `CCCCOC(=O)c1ccccc1C(=O)O`, for which the call in experiment [1], in [2], in experiment [3], in experiment [4] and in experiment [5] was inactive.

The term AC50 denotes the midpoint of the concentration-response curve, whichever way the signal moves. Consider `CC(C1CC1)C(O)(Cn1cncn1)c1ccc(Cl)cc1` (stereo not given), for which the AC50 in [6] is 5.01 µM (active); in experiment [8], 83 µM (active). Besides, the call in experiment [1], in experiment [7] and in experiment [4] was inactive.

In the case of `FC(F)C(F)(F)OCC(Cn1cncn1)c1ccc(Cl)cc1Cl` (stereo not given), the AC50 was 1.27 µM (active) in [6] and 8.06 µM (active) in experiment [7]. Besides, the compound was classed as inactive in [1], in [4] and in experiment [8].

Take `CCCCN(CC)c1c([N+](=O)[O-])cc(C(F)(F)F)cc1[N+](=O)[O-]`: the compound was called inactive in [1], in experiment [3] and in [4]. The AC50 is 20 µM (active) in experiment [7] and 7.05 µM (active) in experiment [9].

Take `CCOP(=O)(NC(C)C)Oc1ccc(SC)c(C)c1` (stereo not given): the AC50 in experiment [6] was 5.87 µM (active). Moreover, the compound was classed as inactive in [7].

`O=C(O)c1cc(Oc2ccc(C(F)(F)F)cc2Cl)ccc1[N+](=O)[O-]`: the compound was called inactive in [3] and in [5].

As to `CCc1cccc(C)c1N(C(=O)CCl)C(C)COC` (stereo not given), the result in experiment [1], in [2], in [4], in experiment [9] and in experiment [5] was inactive. Also, the AC50 in [7] was 20 µM (active).

On to `CC(C)[C@H](C(=O)O[C@H](C#N)c1cccc(Oc2ccccc2)c1)c1ccc(Cl)cc1`, for which the AC50 in experiment [7] was 20 µM (active); in [9] it was 7.47 µM (active); in [8] it was 80.5 µM (active). In addition, in experiment [4], the outcome was inactive.

For `CC(COc1ccc(Oc2ccccc2)cc1)Oc1ccccn1` (stereo not given), the result in experiment [1], in experiment [7] and in experiment [3] was inactive. Further, the AC50 in experiment [8] is 0.0124 µM (active).

Take `COc1cccc(C(=O)NN(C(=O)c2cc(C)cc(C)c2)C(C)(C)C)c1C`: the AC50 in experiment [7] was 10.1 µM (active). Further, the result in experiment [3], in experiment [4] and in [5] was inactive.

For `CN(C)C(=O)Nc1cccc(C(F)(F)F)c1`, the call in experiment [1], in experiment [2], in experiment [3] and in [8] was inactive. Further, the AC50 in experiment [7] is 7.21 µM (active).

As to `CCCSP(=O)(OCC)SCCC`, the compound was classed as inactive in experiment [1], in experiment [2], in [3] and in experiment [9].

Consider `CCCSP(=O)(OCC)Oc1ccc(Br)cc1Cl` (stereo not given), for which the result in experiment [1], in experiment [7], in experiment [3] and in experiment [5] was inactive.

For `Nc1c(Cl)cc([N+](=O)[O-])cc1Cl`, the AC50 in [7] is 4.01 µM (active). The compound was classed as inactive in [2], in experiment [3], in experiment [4] and in experiment [9].

As to `CN(C)NC(=O)CCC(=O)O`, the compound was called inactive in experiment [2], in [3], in [4] and in [9].

As to `CCOP(=S)(OCC)SCCSCC`, the values for the AC50 in experiment [7], in experiment [9] and in experiment [8] were 20 µM (active), 4.17 µM (active) and 31.1 µM (active), respectively. Also, the outcome in [4] was inactive.

For the compound `CCOP(=S)(Oc1cnc(C(C)(C)C)nc1)OC(C)C` (stereo not given), the compound was called inactive in experiment [1]. Further, the AC50 is 3.91 µM (active) in [7] and 20 µM (active) in experiment [4].

In the case of `CCOP(=O)(OCC)Oc1cc(C)nc(C(C)C)n1`, the outcome in experiment [1], in experiment [7], in [2], in [3] and in experiment [4] was inactive.

In the case of `CCOP(=S)(OCC)Oc1cc(C)nc(C(C)C)n1`, the half-maximal activity concentration (AC50) in experiment [7] was 4.2 µM (active); in [8], 73.3 µM (active). The call in [4] and in [9] was inactive.

For `CSc1nnc(C(C)(C)C)c(=O)n1N`, the call in experiment [2] and in [8] was inactive.

In the case of `CNc1cnn(-c2cccc(C(F)(F)F)c2)c(=O)c1Cl`, the AC50 in experiment [6] was 5.39 µM (active); in experiment [7], 5.37 µM (active). The outcome in [8] was inactive.
